The results in this text go back to PubChem BioAssay (Tox21).

Each structure is given as a SMILES string. Records with an inconclusive call do not appear. Entries that show only a call come without a potency. Unmarked numbers belong to inactive results. Active and inactive are the calls of the source. The call rests on the fitted dose curve; in most records, active means well fitted cell-killing curve with a large enough effect in the repeat runs; inconclusive means weak or mixed curves, or effect the other way; inactive means flat fitted curve, though single readings scatter.

The test in a line: qHTS assay to identify small molecule agonists of the estrogen receptor beta (ER-beta) signaling pathway - cell viability counter screen (AID 1259380). Further: nearly all actives have a fitted effect of over 30% in size. The settings on record: ER-beta-bla HEK293T viability, CellTiter-Glo luminescence, 16 h; series mostly up to 92.4 µM. An outline of the steps: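 Compounds dissolved in DMSO were pin-transferred onto ER-beta-UAS-bla HEK293T cells that had settled 6 hr, and exposure ran 16 hr at 37C. Following the reporter read, CellTiter-Glo luminescence after 30 min at room temperature indicated cytotoxicity.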
(qHTS replaces the single test concentration by a dilution series.)
`CN(C)c1cc(NC(=O)CNC(C)(C)C)c(O)c2c1C[C@H]1C[C@H]3[C@H](N(C)C)C(=O)C(C(N)=O)=C(O)[C@@]3(O)C(=O)C1=C2O`: the Potency entry was “inactive”. Take `O=C[C@@H](O)[C@H](O)[C@H](O)CO`: the Potency result was “inactive”. Regarding `CCCCS`, the Potency result is “inactive”. In the case of `C=COCCCCO`, the Potency entry was “inactive”.

`CN1C(CCl)Nc2cc(Cl)c(S(N)(=O)=O)cc2S1(=O)=O` (stereo not drawn): the Potency entry is “inactive”. Take `CCCCN1C(=O)c2ccccc2C1=O`: the Potency result was “inactive”. `Cc1cc(=O)oc2cc(O[C@@H]3SC[C@@H](O)[C@H](O)[C@H]3O)ccc12`: the Potency entry was “inactive”. Consider `C/C=C(\C)C=O`, for which the Potency entry was “inactive”. Turning to `COc1cnc(NS(=O)(=O)c2ccc(N)cc2)nc1`, the Potency entry is “inactive”. As to `COC(=O)/C=C(\C)CCC=C(C)C`, the Potency result is “inactive”.

As to `Cc1cc(O)c(Cl)cc1C`, the Potency entry is “inactive”. Regarding `NNC(=O)OCc1ccccc1`, the Potency entry is “inactive”.

In the case of `CC(=O)c1c(C)cc(C(C)(C)C)cc1C`, the Potency result was “inactive”. On to `COc1ccc2cc(CCC(C)=O)ccc2c1`, for which the Potency entry was “inactive”. Same read-out and setting: next, `CN(C)CCc1c[nH]c2ccc(CS(=O)(=O)N3CCCC3)cc12`: “inactive”; `CCOC(=O)CN1CCCC1=O`: “inactive”. Turning to `CCCCCCCCCCCCCCCCN(C)C`, the activity change, negative = cytotoxicity is 3.62% [at 8.39 µM]. For `C[C@@H]1NC(=O)[C@@H](N)CNC(=O)[C@H](C2CCNC(N)=N2)NC(=O)/C(=C/NC(N)=O)NC(=O)[C@H](CNC(=O)C[C@@H](N)CCCN)NC1=O` (stereo partly drawn), the activity change, negative = cytotoxicity is 11.9% [at 0.349 µM].

Turning to `CCCCC(O)/C=C(C)/C=C/C=C/C(=O)N1CCCC1=O` (stereo not drawn), the Potency result was “inactive”. For the compound `CCc1ncc(C)[nH]1`, the Potency result is “inactive”.

Consider `CCCCCCCCCCCC(C)=O`, for which the Potency entry is “inactive”.

Consider `CC[C@@]1(c2ccccc2)NC(=O)N(C)C1=O`, for which the Potency result was “inactive”. On the same count and under the same terms, next, `CCCC(=O)OC`: “inactive”; `CC(C)(C)OC=O`: “inactive”.

As to `Cc1cc(C)c(N)c(Cl)c1`, the Potency entry was “inactive”.

As to `C=CCON/C(CCC)=C1\C(=O)CC(C)(C)C(C(=O)OC)=C1O`, the Potency result was “inactive”. On the same count and under the same terms, next, `CN1CCN(C(=O)C2CCCCC2)CC1`: “inactive”; `O=C1c2ccccc2C(=O)N1CO`: “inactive”; `C=CC(C)(CCC=C(C)C)OC(=O)C(C)C` (stereo not drawn): “inactive”. On the same count and under the same terms, next, `CCOC(=O)CC(C(C)=O)C(C)=O`: “inactive”; `COC(=O)c1cc(Cl)c(NC(C)=O)cc1OC`: “inactive”; `Cc1nnc(C(=O)NC(C)(C)c2nc(C(=O)NCc3ccc(F)cc3)c(O)c(=O)n2C)o1`: “inactive”. Turning to `Cc1ccc2cccnc2c1`, the Potency result was “inactive”. As to `CCCCN(CCCC)CCCCCCN(CCCC)CCCC`, the Potency entry was “inactive”. In the case of `CC1(C)S[C@@H]2[C@H](NC(=O)Cc3ccccc3)C(=O)N2[C@H]1C(=O)O` (tested in a mixture with another compound), the Potency result was “inactive”. For `CCN1CCN(C(=O)N[C@@H](C(=O)N[C@@H]2C(=O)N3C(C(=O)O)=C(CSc4nnnn4C)CS[C@H]23)c2ccc(O)cc2)C(=O)C1=O`, the Potency entry was “inactive”.

On to `COc1cc(OC)cc(OC)c1`, for which the Potency result is “inactive”. For `Cc1ccc(N)nc1`, the Potency entry is “inactive”.
